From PubChem
DT40 TDP1 no CPT = qHTS for Inhibitors of human tyrosyl-DNA phosphodiesterase 1 (TDP1): qHTS in cells in absence of CPT. DT40 Tdp1-/- hTDP1 cells, no CPT, ATP luminescence, 48 h. Potency, µM (top dose mostly 46.2 µM), usual class: inhibitors. 420,000 compounds, 15% hits. AID 686978, 2013; note: nearly all actives have a fitted effect of over 55% in size
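Chicken DT40 Tdp1-/- cells stably complemented with human TDP1 were seeded at 400 cells/well with DMSO in place of 20 nM camptothecin. After compound pinning, cells grew at least 48 hr at 37 °C; viability read by CellTiter-Glo luminescence.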
DT40 TDP1 CPT = DT40-hTDP1 cell growth loss with CPT; AID 686979; 420,000 compounds, 12% hits; chicken DT40 Tdp1-/-;hTDP1 cells + 20 nM CPT, ATP luminescence, 48 h; Potency, µM (highest dose often 46.2 µM), actives largely listed as inhibitors; note: nearly all actives have a fitted effect of over 55% in size
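Cell growth measured by CellTiter-Glo luminescence after a minimum 48 h, 37 C compound exposure with 20 nM CPT in Tdp1-knockout DT40 cells stably expressing hTDP1, seeded 400/well; qHTS titration format.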
HT1080NT lethal = kills 2HG-producing HT-1080-NT fibrosarcoma cells; 360,000 compounds, 1.6% hits; HT-1080-NT fibrosarcoma viability, CellTiter-Glo ATP luminescence, 48 h; Potency, µM (top dose mostly 46.1 µM), hits mostly cytotoxic;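 note: NT is the 2HG producing partner of a matched IDH1 knockdown line; nearly all actives have a fitted effect of over 55% in size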
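750 cells/well, RPMI + 5% FBS; 2 h settle, compound pin-transfer, 48 h at 37 degrees C. CellTiter-Glo 10 min RT, luminescence. Normalized to DMSO and media-only wells.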
IL-1B inflam inh = inflammasome signaling inhibition, IL-1 beta readout; THP-1 LPS/ATP IL-1B secretion, AlphaLISA, 16 h; stronger effect = lower value; activity change, % at 57.5 µM; 360,000 compounds, 4.7% hits; in the data active = activity change below about -50%; inconclusive = mostly about -30% to -49%
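Secreted IL-1B measured by AlphaLISA bead assay after 16 h compound exposure of THP-1 cells; compounds (final up to 57.5 uM) added 1 h before LPS (250 ng/mL) and ATP (1.25 mM) stimulation; lower signal means less secretion.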
HT1080 IDH1KD tx = kills HT-1080 cells with IDH1 knockdown; HT-1080 IDH1 knockdown viability, ATP luminescence, 48 h; 360,000 compounds, 2% hits; Potency, µM (top dose mostly 46.1 µM), actives largely listed as cytotoxic
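Knockdown cells (IDH1KD HT-1080) received compounds 2 h after plating at 750 cells/well and were kept 48 h at 37 °C in 5% FBS RPMI. A CellTiter-Glo luminescence read gave % activity for curve fitting.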
ELG1 repair inh = ELG1-dependent DNA repair inhibition. HEK293T ELG1-luciferase reporter, luminescence, 16 h; DNA damage induced by 5-fluorouridine. Potency, µM (top dose mostly 46.1 µM), most hits filed as inhibitors. 330,000 compounds, 2.3% hits. AID 504467; note: nearly all actives have a fitted effect of over 55% in size
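5-Fluorouridine DNA damage + compound/DMSO, 2,000 cells/well, 16 h, 37 °C/5% CO2. ONE-Glo, 30 min RT, luminescence. Readout = decrease in reporter signal.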
ELG1 FLuc counter = luciferase inhibition in cell-free luciferin readout for ELG1 hits; shares compounds with ELG1 repair inh; cell-free firefly luciferase luminescence counter-screen, ViewLux; Potency, µM (highest dose often 46.1 µM), actives largely listed as inhibitors; 350 compounds, 3% hits; AID 624247
ELG1 Luc conf = human ELG1 repair inhibition, luciferase-tagged ELG1 confirmation; shares compounds with ELG1 repair inh; AID 624248; HEK293T ELG1-luciferase levels, luminescence; cells co-treated with 5-fluorouridine; 670 compounds, 68% hits; Potency, µM (doses to about 46.1 µM), hits mostly inhibitors; note: nearly all actives have a fitted effect of over 55% in size
ELG1-Luc MMS = MMS-stimulated human ELG1 repair inhibition, confirmed; shares compounds with ELG1 repair inh; HEK293T luciferase-tagged ELG1 level, MMS stimulated; Potency, µM (series often up to 46.1 µM), most hits filed as inhibitors; 670 compounds, 53% hits; note: nearly all actives have a fitted effect of over 60% in size
ELG1 5FU viab = confirmation of ELG1 repair inhibitors: viability with 5FU; shares compounds with ELG1 repair inh; cell viability with 5-FU, ELG1-dependent repair; Potency, µM (series often up to 46.1 µM), usual class: cytotoxic; 670 tested, under 10 active; AID 624250;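 note: ELG1-luc HEK293T cells cotreated with 5-fluorouridine at 10 µM final; viability measured 16 h after compound addition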
ELG1 MMS viab = confirmation of ELG1 repair inhibitors: viability with MMS. Cell viability with MMS, ELG1-dependent DNA repair. shares compounds with ELG1 repair inh. Potency, µM (titrated, usually from 46.1 µM), most hits filed as cytotoxic. 670 compounds, 33% hits;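 note: ELG1-luc HEK293T cells co-treated with 10 µM MMS; viability read 16 h after compound addition; nearly all actives have a fitted effect of over 60% in size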
ELG1 unstim viab = counter-screen for ELG1 repair inhibitors: unstimulated cell viability; shares compounds with ELG1 repair inh; cell viability counter-screen, unstimulated, luminescence; Potency, µM (highest dose often 45.9 µM), usual class: cytotoxic; 900 compounds, 8% hits; AID 624252;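 note: compound exposure lasted 16 hours before reading; nearly all actives have a fitted effect of over 55% in size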
FLuc biochem = counter-screen for ELG1 repair inhibitors: firefly luciferase inhibition; AID 624253; Potency, µM (titrated, usually from 57.5 µM), hits mostly inhibitors; 350 compounds, 10% hits; purified firefly luciferase, luminescence counter-screen; shares compounds with ELG1 repair inh
A number is an active result; – = inactive; ? = inconclusive; · = no result shown. In the library only some 19% were active in any assay of this set; here they are far more common. Unless noted, calls come from the whole dose curve; as a rule, active = well fitted curve in the direction sought with a large enough effect; inconclusive = small, poorly fitted or top-dose-only effect, or another doubt; inactive = no such curve, though single readings can be large; an effect the other way counts as inactive or inconclusive.

SMILES	DT40 TDP1 no CPT	DT40 TDP1 CPT	HT1080NT lethal	IL-1B inflam inh	HT1080 IDH1KD tx	ELG1 repair inh	ELG1 Luc conf	ELG1-Luc MMS	ELG1 5FU viab	ELG1 MMS viab	ELG1 unstim viab	others
COc1ccc(C(C[N+](=O)[O-])c2c(C)[nH]c3ccccc23)cc1OC (stereo not given)	?	?	–	?	–	–	·	·	·	·	·
CC1CCCCC1NC(=O)CN1C(=O)NC(C)(c2ccc(OC(F)F)cc2)C1=O (stereo not given)	–	?	–	–	–	–	·	·	·	·	–	ELG1 FLuc counter=–;FLuc biochem=–
Cc1c(CC(=O)N2CCN(C(=O)C3COc4ccccc4O3)CC2)c(=O)oc2c(C)c(O)ccc12 (stereo not given)	?	?	–	–	–	0.58µM	3.97µM	?	?	–	?	ELG1 FLuc counter=–;FLuc biochem=–
O=C(c1ccc(-c2cc3ccccc3oc2=O)cc1)N1CCN(c2ccc(Cl)cc2[N+](=O)[O-])CC1	?	?	–	–	–	4.61µM	4.99µM	–	?	?	?
Cc1ccc2c(c1)C/C(=C/c1ccc(N(C)C)cc1)C2=O	?	?	·	·	·	·	·	·	·	·	–
COc1ccc(NC(=O)Cc2c(C)n(C(=O)c3ccc(Cl)cc3)c3ccc(OC)cc23)cc1	–	–	–	–	–	2.6µM	18µM	–	?	–	–	ELG1 FLuc counter=–;FLuc biochem=–
Cc1cccc(/C=C/c2onc(C)c2S(=O)(=O)N2CCC(C(=O)N3CCC(C)CC3)CC2)c1	18.4µM	18.4µM	–	–	–	1.83µM	1.25µM	–	?	–	?
Cc1ccc(S(=O)(=O)NCC(c2cccnc2)N2CCc3ccccc32)cc1 (stereo not given)	?	?	–	–	–	–	·	·	·	·	·
Cc1cccc2cc(CN(Cc3ccc(F)cc3)C(=O)C(F)(F)F)c3nnnn3c12	?	–	–	–	–	?	·	·	·	·	·
CN(C)Cc1cn(CC[C@@H]2CC[C@@H](NC(=O)Nc3ccccc3F)[C@@H](CO)O2)nn1	–	–	–	–	–	·	·	·	·	·	·
C(=C\c1nc2ccccc2s1)/c1ccc2c(c1)OCO2	11.2µM	?	·	·	·	·	·	·	·	·	–	ELG1 FLuc counter=19.9µM;FLuc biochem=0.184µM
COc1ccc(-c2c(C(=O)c3ccccc3)[nH]c(N)c2C(=O)NC2CC2)cc1OC	?	–	–	–	–	·	·	·	·	·	·
O=C(O)c1cc(-c2ccccc2)nc2ccccc12	–	–	–	–	–	–	·	·	·	·	·
Cc1ccc(NC(=O)c2ccccc2[N+](=O)[O-])nc1	?	?	–	–	–	–	·	·	·	·	·
COCCCNc1nc2cc(OC)c(OC)cc2c2nc(-c3ccccc3)nn12	7.31µM	14.6µM	–	–	–	4.11µM	2.23µM	?	?	–	?
CS[C@@H]1SC[C@H]2C(=O)N(C)C(C(C)C)C(=O)OC[C@@H](NC(=O)c3cnc4ccccc4n3)C(=O)N[C@@H](C)C(=O)N(C)[C@H]1C(=O)N(C)C(C(C)C)C(=O)OC[C@@H](NC(=O)c1cnc3ccccc3n1)C(=O)N[C@@H](C)C(=O)N2C (stereo not given in full)	·	·	·	·	·	·	0.14µM	0.056µM	–	0.2µM	–	ELG1 FLuc counter=?;FLuc biochem=–
CCOc1ccccc1-c1ccc2nccn2c1	?	?	–	–	–	·	·	·	·	·	·
CC(=O)Oc1ccc(/C=C2/Oc3ccccc3C2=O)cc1	–	–	–	?	–	?	·	·	·	·	·
CCOC(=O)c1cc(-c2ccc([N+](=O)[O-])cc2)nc2c1c(=O)[nH]c(=O)n2Cc1ccccc1	5.8µM	7.3µM	–	–	–	–	·	·	·	·	–	ELG1 FLuc counter=–;FLuc biochem=–
Cc1ccc(CNC(=O)c2oc3ccc(S(=O)(=O)N4CCC5(CC4)OCCO5)cc3c2C)cc1	?	–	–	–	–	0.82µM	3.54µM	14.1µM	?	22.3µM	?	ELG1 FLuc counter=?;FLuc biochem=–
